Assay [1] in a line: Tanguay_ZF_120hpf_SWIM_legacy: (Legacy) Oregon State University Tanguay Lab 120 Hour Post-fertilization zebrafish Assay for Swim Bladder Malformation (AID 2283654).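 Note: swim bladder malformation in each larva scored yes or no under brightfield.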 In a few lines: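 Dechorionated wild-type Tropical 5D zebrafish embryos, one per well from 6 hpf, were statically exposed at 28C until 120 hpf in 0.64% DMSO. Swim bladder malformation scored as present/absent by brightfield microscopy; not scored in dead larvae.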

The nature of assay [2]: Tanguay_ZF_120hpf_TRUN_legacy: (Legacy) Oregon State University Tanguay Lab 120 Hour Post-fertilization zebrafish Assay for Truncated Body (AID 2283655). In a few lines: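 Dechorionated Tropical 5D wild-type embryos placed singly from 6 hpf and statically exposed to 120 hpf at 28C, final DMSO 0.64%. Truncated body scored as present/absent by brightfield; not scored in dead embryos.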

A short description of assay [3]: Tanguay_ZF_120hpf_NC_legacy: (Legacy) Oregon State University Tanguay Lab 120 Hour Post-fertilization zebrafish Assay for Notochord and Tail Malformation (AID 2283656). In a few lines: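 Dechorionated 5D zebrafish, 1/well from 6 hpf; static exposure to 120 hpf, 28C, sealed, dark; final DMSO 0.64% v/v. NC scored binary (present/absent); dead embryos not scored. Fit vs DMSO baseline, gain direction.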

A short description of assay [4]: Tanguay_ZF_120hpf_TR_legacy: (Legacy) Oregon State University Tanguay Lab 120 Hour Post-fertilization zebrafish Assay for Touch Response (AID 2283667). In a few lines:
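Tropical 5D wild-type zebrafish embryos statically exposed to 120 hpf at 28°C, sealed and dark-covered, 0.64% DMSO final; touch response scored as present/absent by brightfield microscopy at 120 hpf. Trimethyltin chloride 5 uM positive control; dead embryos not scored.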

Assay [5] in a line: CCTE_Simmons_CellTiterGLO_HEK293T: Viability Assessment in CCTE's Assays for Thyroperoxidase (TPO) Inhibition, Simmons Lab (AID 2283665).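 For AC50: cells exposed to compound for 24 h before readout; actives reduce ATP signal below DMSO vehicle meaning cytotoxicity.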 In a few lines:
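Cytotoxicity counter-screen: human HEK293T cells in low-serum (1% FBS) medium receive test chemical, 5 nM to 87.5 uM final, for 24 h; ATP is quantified by luciferase luminescence.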

Assay [6] can be described thus: CCTE_Padilla_ZF_144hpf_TERATOSCORE: (Legacy) CCTE's 144 Hour Post-fertilization zebrafish Assay Teratoscore, Padilla Lab (AID 2283679; active = hit-call score of the fitted dose curve at least 0.9, where 1 is the maximum; inactive = score below 0.9;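 for AC50: zebrafish embryos with chorions exposed by immersion from 6-8 hpf to 5 dpf with daily renewal; teratogenicity score from eye scoring of death hatching and malformations at 144 hpf; higher score means more developmental defects relative to DMSO baseline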). In a few lines:
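Larvae scored by eye at 144 hpf for death, hatching and malformations after a day in clean Hanks'. Before that, daily-renewed exposure at 80 uM (0.4% DMSO, 26C) from roughly 6-8 hpf through 5 dpf, 4 embryos per chemical.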

The nature of assay [7]: Tanguay_ZF_120hpf_ActivityScore_legacy: (Legacy) Oregon State University Tanguay Lab 120 Hour Post-fertilization zebrafish Assay Score for Activity (AID 2283742). In a few lines:
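Dechorionated Tropical 5D embryos, one per well from 6 hpf, statically exposed to 120 hpf at 28 °C in 0.64% DMSO. Mortality and malformations scored binary by brightfield microscopy; activity score combines 18 endpoints, fitted positively versus DMSO.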

Assay [8] can be described thus: STM_H9_OrnithineISnorm_perc: Stemina devTOX quickPredict H9 human embryonic stem cell (hESC)-based Assay for Ornithine (ORN) Metabolite Biomarker, Normalized (AID 2283712; active = hit-call score of the fitted dose curve at least 0.9, where 1 is the maximum; inactive = score below 0.9;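 note: ornithine released into spent medium during last day measured by mass spectrometry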). In a few lines: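 Cells: undifferentiated H9 hESC. Dosing: 72 h, media replaced every 24 h. Sample: final 24-h conditioned media, 40% acetonitrile. Read: UPLC-HRMS ornithine area vs 13C standard, % DMSO control.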

Assay [9] can be described thus: STM_H9_CystineISnorm_perc: Stemina devTOX quickPredict H9 human embryonic stem cell (hESC)-based Assay for Cystine (CYSS) Metabolite Biomarker, Normalized (AID 2283713; active = hit-call score of the fitted dose curve at least 0.9, where 1 is the maximum; inactive = score below 0.9). In a few lines:
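Secreted cystine was measured by UPLC-HRMS in H9 hESC medium after 72h compound exposure with 24-hourly replenishment. Values are standard-normalized areas relative to 0.1% DMSO.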

Read-out in assay [10]: solute carrier (SLC10A1), SLC10A1 (gene 6554)
Put plainly: LTEA_HepaRG_SLC10A1: Life Technologies and Expression Analysis (LTEA) Assay for solute carrier (SLC10A1) using HepaRG (AID 2283657; active = hit-call score of the fitted dose curve at least 0.9, where 1 is the maximum; inactive = score below 0.9). As to conditions: mRNA level, 48 h; actives raise or lower the signal. In a few lines:
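HepaRG cells (single lot) exposed 48 h in serum-free induction medium, 8-point half-log series from 100 uM top in 0.5% DMSO, duplicate. SLC10A1 mRNA by qRT-PCR normalised to ACTB, GAPDH, POLR2A; bidirectional fit versus DMSO.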

Read-out in assay [11]: matrix metalloproteinase-1 (MMP1), MMP1 (gene 4312)
The assay can be described thus: LTEA_HepaRG_MMP1: Life Technologies and Expression Analysis (LTEA) Assay for matrix metalloproteinase-1 (MMP1) using HepaRG (AID 2283658; active = hit-call score of the fitted dose curve at least 0.9, where 1 is the maximum; inactive = score below 0.9). As to conditions: mRNA level, 48 h; actives raise or lower the signal. In a few lines: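 Differentiated human HepaRG cells, 48 h post-plating in serum-free induction medium, were exposed 48 h to eight half-log concentrations topping at 100 uM in 0.5% DMSO, duplicate. MMP1 mRNA measured by Fluidigm TaqMan qRT-PCR, normalized to ACTB, GAPDH, POLR2A; bidirectional fits versus DMSO.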

Read-out in assay [12]: Cytochrome P450 (CYP24A1_1), CYP24A1 (gene 1591)
The assay can be described thus: LTEA_HepaRG_CYP24A1_1: Life Technologies and Expression Analysis (LTEA) Assay for Cytochrome P450 (CYP24A1_1) using HepaRG (AID 2283671; active = hit-call score of the fitted dose curve at least 0.9, where 1 is the maximum; inactive = score below 0.9). As to conditions: mRNA level, 48 h; actives raise or lower the signal. In a few lines: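 Differentiated human HepaRG cells in serum-free induction medium, exposed 48 h in duplicate to eight half-log concentrations from 100 uM top, 0.5% DMSO. Transcript measured by TaqMan qRT-PCR, normalised to ACTB, GAPDH, POLR2A; bidirectional fitting versus DMSO.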

A short description of assay [13]: STM_H9_OrnCyssISnorm_ratio: Stemina devTOX quickPredict H9 human embryonic stem cell (hESC)-based Assay for Ornithine (ORN):Cystine (CYSS) Ratio (AID 2283714). In a few lines:
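Undifferentiated H9 hESCs exposed 72 h, media and compound replaced every 24 h; final 24-h conditioned media deproteinized and analysed by UPLC-HRMS against C13 spike-ins. Value is the internal-standard-normalized ORN/CYSS ratio versus 0.1% DMSO.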

A short description of assay [14]: CEETOX_H295R_MTT_cell_viability: Viability Assessment in the CeeTox HT-H295R MTT Assay (AID 2283718; active = hit-call score of the fitted dose curve at least 0.9, where 1 is the maximum; inactive = score below 0.9). In a few lines:
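Human H295R adrenal cells, prestimulated 48 h with 10 uM forskolin, were exposed 48 h to chemicals in 0.1% DMSO. Viability was measured in the same wells by MTT (0.5 mg/ml, 4 h, 37 C), absorbance 570/650 nm, as percent of controls.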

The nature of assay [15]: ArunA_CellTiter_hNC: Viability Assessment in the ArunA Biomedical's Oris Neural Crest (hNC) Cell Migration Assay (AID 2283752). In a few lines:
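Viability of embryonic neural crest stem cells from the H9 line is scored 72 h after dosing, with DMSO as negative control and baseline. A drop in CellTiter Aqueous One signal indicates cytotoxicity.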

Assay [16] is described as follows: ArunA_Migration_hNP: ArunA Biomedical's Oris Neuroprogenitor (hNP) Cell Migration Assay (AID 2283754). In a few lines:
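Human H9-derived hNP1 neuroprogenitors on Matrigel with LIF/bFGF, plated around seeding stoppers for 16 h at 37C; stoppers removed at start of 72 h chemical exposure. Calcein-AM staining, fluorescence 494/517 nm in detection zone; loss-of-signal vs DMSO; cytochalasin D control.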

A short description of assay [17]: ArunA_Migration_hNC: ArunA Biomedical's Oris Neural Crest (hNC) Cell Migration Assay (AID 2283755). In a few lines: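 Human H9-derived neural crest stem cells, 60,000/well on Matrigel, 16 h at 37C, then 72 h chemical exposure after seeding-stopper removal. Migration into detection zone read as calcein-AM fluorescence (ex494/em517), relative to DMSO.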
Assay [18] in a line: ArunA_NOG_NucleusCount: ArunA Biomedical's Neurite Outgrowth (NOG) Assay for Nucleus Count (AID 2283756). In a few lines:
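Human H9-derived differentiated neurons were exposed for 48 h right after seeding. Hoechst-stained nuclei gated by size and intensity were counted by automated high-content imaging as viable neurons. Loss of signal vs DMSO.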

Inconclusive results are not listed. Calls of active or inactive are those of the source. Rule for the calls, unless noted: active = hit-call score of the fitted dose curve at least 0.9, where 1 is the maximum; inconclusive = response in the unintended direction; inactive = score below 0.9.

Consider `NS(=O)(=O)c1cc2c(cc1Cl)NCNS2(=O)=O`, for which the molecule was classed as inactive in assay [1], in assay [2] and in assay [3].

For the molecule `CCCCCCCCCCCCCCCC`, the result in assay [1], in assay [2], in [3] and in [4] was inactive.

Consider `CN[C@H]1CC[C@@H](c2ccc(Cl)c(Cl)c2)c2ccc(S(N)(=O)=O)cc21`, for which the call in assay [1], in assay [2], in [3], in assay [4] and in assay [7] was inactive. For the same molecule, the AC50 in assay [5] is 9.23 µM (active); in assay [6] it was 61.9 µM (active).

Turning to `CCCCCCCCCCCC(=O)OC`, the outcome in [1], in assay [2], in [3] and in assay [4] was inactive.

As to `CC1=C(/C=C/C(C)=C/C=C/C(C)=C/CO)C(C)(C)CCC1`, the outcome in assay [1], in [2], in [3], in assay [8] and in [9] was inactive. The AC50 is 12 µM (active) in [5] and 28.2 µM (active) in assay [6].

Regarding `CCCCCC(=O)O`, the call in assay [1], in assay [2], in assay [3] and in assay [4] was inactive.

As for `C[Si]1(C)O[Si](C)(C)O[Si](C)(C)O[Si](C)(C)O1`, the molecule was called inactive in [1], in assay [2], in assay [3] and in [4].

As to `Oc1ccc2ccccc2c1N=Nc1ccccc1`, the AC50 was 51.7 µM (active) in assay [1]; 4.88 µM (active) in assay [10]; 17 µM (active) in [5]; 25.4 µM (active) in assay [4]; 5.21 µM (active) in assay [6]; 0.0559 µM (active) in assay [7]. In addition, the molecule was called inactive in assay [2], in [3], in assay [11], in assay [12], in [8] and in assay [9]. Moreover, the result in assay [13], in [14], in assay [15], in assay [16] and in assay [17] was inactive.

In the case of `Cc1cc(NC(=O)C(=O)O)cc(C)c1Oc1ccc(O)c2c1CCC2`, the molecule was classed as inactive in assay [1], in assay [2], in assay [3], in [5], in [4] and in assay [8]. The outcome in assay [9], in assay [14], in assay [15], in assay [16], in [17] and in assay [18] was inactive. The AC50 in assay [6] is 0.657 µM (active); in assay [7], 0.216 µM (active).

`CCCc1cc(=O)[nH]c(=S)[nH]1`: the molecule was classed as inactive in assay [1], in assay [2], in assay [3], in [5], in assay [4] and in [8]. Further, the outcome in assay [9], in assay [13], in assay [7], in [16], in assay [17] and in assay [18] was inactive.

With `COCCOCCOC`, the outcome in assay [1], in assay [2], in assay [3], in assay [4], in assay [6] and in assay [8] was inactive. For the same molecule, the result in [9] and in [13] was inactive.

On to `NC(=O)Cn1c(=O)cc(CCN2CCN(c3nccc4sccc34)CC2)c2ccc(F)cc21`, for which the result in assay [1], in assay [2], in assay [3], in [4], in [9] and in assay [13] was inactive. The molecule was classed as inactive in assay [14] and in assay [7]. Besides, the AC50 in [8] was 0.0187 µM (active).

For `Cc1ccccc1Cl`, the call in assay [1], in assay [2], in assay [3], in assay [4] and in [7] was inactive.

Consider `NCC1(Cc2noc(=O)[nH]2)CCCCC1`, for which the molecule was called inactive in assay [1], in assay [2], in [3], in assay [4] and in assay [7].

Turning to `C=CCc1ccc(O)c(OC)c1`, the molecule was called inactive in [1], in assay [2], in assay [5], in [4], in [14] and in assay [7].

Consider `CCCCOC(=O)CCCCCCCCC(=O)OCCCC`, for which the call in assay [1], in assay [2], in assay [3], in [4] and in assay [7] was inactive.

Turning to `O=C(O)Cc1ccccc1Nc1c(Cl)cccc1Cl`, the molecule was classed as inactive in assay [1], in assay [2], in assay [3], in assay [4], in assay [8] and in assay [9]. In addition, in assay [13], the outcome was inactive. Besides, the concentration at half-maximal activity (AC50) is 4.79 µM (active) in assay [6] and 35 µM (active) in assay [7].

With `COc1cc(-c2nc(NC(=O)c3cc4cc(C)cc(C)c4n3CC(=O)O)sc2CCC2CCCCC2)c(OC)cc1Cl`, the outcome in [1], in [2], in assay [3], in assay [4] and in assay [7] was inactive.

Regarding `Cc1cccc(Nc2cc(Cl)nc(SCC(=O)O)n2)c1C`, the outcome in assay [1], in assay [2], in assay [3], in assay [4], in assay [8] and in [14] was inactive. In assay [9], the half-maximal activity concentration (AC50) is 53.6 µM (active).

Values taken from PubChem BioAssay (EPA / NIEHS).
